Test results taken from the supplement of paper PMC10849652.
Targets with a hit are over-represented here; the source holds about 7,900 in all. About 0.6% of all pairs of compound and target were hits.

Columns and labels:
Assay in all cases: log2 fold change, soluble protein after heating vs DMSO (PISA); higher = thermal stabilisation; K562 cells, 10 uM, 30 min; active = over 0.2 and 3.5 SD of the protein, either way, in both replicates (recomputed)
[1] = molecular target: AAGAB (UniProt Q6PD74)
Procedure, shortened: (§1)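 K562 cells at 2×10^6 cells/mL were treated with 10 μM compound for 30 min. Aliquots were heated for 3 min across 48°C-58°C, pooled, and extracted in PBS with 0.5% NP-40 at 4°C; soluble protein was the supernatant after 21,000xg for 90 min. Soluble protein was quantified by TMTpro 16plex LC-MS/MS with channel sums equalised, and reported as log2 fold change in thermal stability against DMSO controls, with values from duplicates.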

[2] = molecular target: AAK1 (UniProt A0A096LP25)
Procedure, shortened: as §1

[3] = molecular target: AAK1 (UniProt Q2M2I8)
Procedure, shortened: as §1

Measured: log2 fold change

AAGAB, sequence (Q6PD74 whole entry, looked up): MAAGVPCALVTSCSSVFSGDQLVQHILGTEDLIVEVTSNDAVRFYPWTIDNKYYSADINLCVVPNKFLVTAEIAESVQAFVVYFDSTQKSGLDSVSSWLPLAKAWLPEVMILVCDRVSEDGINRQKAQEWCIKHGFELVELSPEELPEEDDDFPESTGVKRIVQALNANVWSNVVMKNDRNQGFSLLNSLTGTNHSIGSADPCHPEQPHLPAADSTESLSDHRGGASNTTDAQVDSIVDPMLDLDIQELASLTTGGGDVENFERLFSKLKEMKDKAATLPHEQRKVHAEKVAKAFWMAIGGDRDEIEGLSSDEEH
AAK1 (UniProt Q2M2I8), sequence (Q2M2I8 whole entry, looked up): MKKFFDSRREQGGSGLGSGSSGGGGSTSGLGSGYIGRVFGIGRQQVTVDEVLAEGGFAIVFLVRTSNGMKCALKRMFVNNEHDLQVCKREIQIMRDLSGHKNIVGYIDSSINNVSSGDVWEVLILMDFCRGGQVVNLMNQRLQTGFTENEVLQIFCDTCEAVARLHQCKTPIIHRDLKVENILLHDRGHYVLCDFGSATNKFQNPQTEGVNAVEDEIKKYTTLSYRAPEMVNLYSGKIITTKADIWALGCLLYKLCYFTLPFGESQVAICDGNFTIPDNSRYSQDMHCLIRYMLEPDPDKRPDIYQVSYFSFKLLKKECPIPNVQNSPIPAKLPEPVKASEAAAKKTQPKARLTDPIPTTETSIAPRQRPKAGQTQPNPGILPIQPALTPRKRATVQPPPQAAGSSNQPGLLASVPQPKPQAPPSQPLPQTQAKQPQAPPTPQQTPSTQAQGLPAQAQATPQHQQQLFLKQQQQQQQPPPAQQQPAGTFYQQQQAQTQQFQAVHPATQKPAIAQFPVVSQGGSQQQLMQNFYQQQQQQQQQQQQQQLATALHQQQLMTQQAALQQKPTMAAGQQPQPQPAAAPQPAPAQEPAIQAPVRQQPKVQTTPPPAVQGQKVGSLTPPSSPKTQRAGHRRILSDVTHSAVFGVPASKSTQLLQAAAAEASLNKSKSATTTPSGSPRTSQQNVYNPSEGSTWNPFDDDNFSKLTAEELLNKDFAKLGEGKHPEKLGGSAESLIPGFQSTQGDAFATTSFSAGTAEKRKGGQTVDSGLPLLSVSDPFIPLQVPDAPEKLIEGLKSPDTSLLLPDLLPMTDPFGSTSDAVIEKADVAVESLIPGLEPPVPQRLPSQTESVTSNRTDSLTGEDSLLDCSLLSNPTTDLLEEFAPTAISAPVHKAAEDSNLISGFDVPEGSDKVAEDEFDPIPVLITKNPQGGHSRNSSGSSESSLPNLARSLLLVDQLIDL

Cc1sc2c(c1C)C(c1ccc(Cl)cc1)=N[C@@H](CC(=O)OC(C)(C)C)c1nnc(C)n1-2
inactive: [1] -0.03 | [2] -0.024 | [3] -0.217

c1ccc([C@@H]2C[C@H]2NC2CCNCC2)cc1
inactive: [1] 0.038 | [2] 0.072 | [3] -0.017

O=C(N[C@@H](COc1ccc2[nH]c(=O)[nH]c2c1)c1ccccc1)c1cccn(Cc2ccc(F)c(F)c2)c1=O
inactive: [1] -0.025 | [2] -0.056 | [3] 0.02

Cc1sc2c(c1C)C(c1ccc(Cl)cc1)=N[C@@H](CC(N)=O)c1nnc(C)n1-2
inactive: [1] 0.044 | [2] -0.041 | [3] 0.039

Cc1ccccc1-n1c(Cn2cnc3c(N)ncnc32)nc2cccc(C)c2c1=O
inactive: [1] 0.198 | [2] -0.046 | [3] 0.083
